Compound activity from PubChem BioAssay.
Mtb FBA inh = inhibitors of M. tuberculosis fructose-bisphosphate aldolase; P9WQA3; purified M. tuberculosis FBA, fluorescence read-out; inhibition, % at 1 µM; 2.3% of 360,000 active; AID 588726; in the data active means inhibition above about 27%;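 further: 0% = vehicle and 100% = reference inhibitor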
Target sequence (P9WQA3 whole entry, looked up): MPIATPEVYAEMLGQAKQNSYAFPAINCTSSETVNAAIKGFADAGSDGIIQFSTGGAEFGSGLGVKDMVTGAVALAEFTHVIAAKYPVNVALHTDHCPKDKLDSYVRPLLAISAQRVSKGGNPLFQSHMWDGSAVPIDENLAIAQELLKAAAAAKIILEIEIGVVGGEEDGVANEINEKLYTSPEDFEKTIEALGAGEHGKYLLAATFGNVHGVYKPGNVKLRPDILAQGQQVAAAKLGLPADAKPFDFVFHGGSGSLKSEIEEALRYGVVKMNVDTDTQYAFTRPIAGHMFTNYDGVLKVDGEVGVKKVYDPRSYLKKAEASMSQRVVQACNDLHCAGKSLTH
MazF activator = MazEF (E. coli) toxin RNase activation. FAM/BHQ RNA-DNA oligo cleavage fluorescence, 5 h. activation, % at 20 µM. 0.32% of 350,000 active; in the data active means activation above about 50%
Target sequence (P0AE70 whole entry, looked up): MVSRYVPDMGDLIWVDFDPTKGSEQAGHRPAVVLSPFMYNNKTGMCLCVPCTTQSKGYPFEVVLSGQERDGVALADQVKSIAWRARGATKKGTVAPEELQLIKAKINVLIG
Mtb bLac sens = beta-lactam sensitization of Mtb H37Rv; M. tuberculosis H37Rv growth with meropenem, percent inhibition; AID 434955; 0.27% of 330,000 active; inhibition, % at 25 µM; call rule not given here;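 further: growth measured after seven days incubation then overnight dye step; 0% = bacteria only wells and 100% = bacteria with antibiotic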
CCHFV vOTU inh = blocks the CCHF virus ovarian tumor domain protease. inhibition, % at 11.5 µM. 0.55% of 370,000 active. AID 651958. CCHFV vOTU protease, Pep-AMC fluorescence; further: 0% = vehicle wells with enzyme and 100% = no enzyme wells
GDH-TPI counter-1 = counter-screen for M. tuberculosis FBA inhibitors: GDH-TPI coupled enzymes; 1.2% of 360,000 active; GDH-TPI coupled enzyme counterscreen, NADH absorbance; inhibition, % at 4.8 µM;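 further: 0% = DMSO wells and 100% = wells lacking the enzyme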
Mtb FBA confirm = confirmation of M. tuberculosis fructose-bisphosphate aldolase inhibitors | shares compounds with Mtb FBA inh | 78% of 5,600 active | inhibition, % at 1 µM | purified M. tuberculosis FBA, fluorescence read-out; in the data active means inhibition above about 27%;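 further: 0% = vehicle wells and 100% = reference inhibitor wells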
GDH-TPI counter-2 = GDH-TPI inhibition counter-screen for FBA inhibitors | shares compounds with Mtb FBA inh | GDH-TPI coupled enzyme counterscreen, fluorescence | inhibition, % at 1 µM | 81% of 5,600 active | AID 652141; in the data active means inhibition above about 10%
GDH-TPI DR = counter-screen for M. tuberculosis FBA inhibitors: GDH-TPI dose response; shares compounds with Mtb FBA inh; GDH-TPI coupled enzyme assay, fluorescence, artifact counterscreen; IC50, µM; 79% of 170 active; call rule not given here
* = called active by the depositor; . = no result given; + = active, no number. Only some compounds are listed: those with a hit (about 4% of all), similar ones and a draw of the others. Unless noted, no stated cut-off is given here; in the data, active means inhibition above about 30%; inactive means the rest.

SMILES	Mtb FBA inh	MazF activator	Mtb bLac sens	CCHFV vOTU inh	GDH-TPI counter-1	Mtb FBA confirm	GDH-TPI counter-2	others
Cc1ccc(-c2nc3c(c(=O)[nH]c(=O)n3Cc3ccccc3)n2C)o1	36*	9	.	-6	8	98*	115*
O=C(O)c1ccc(-n2cccn2)nc1	1	10	-4	2	0	.	.
O=c1c2c(-c3ccccc3)csc2nc2c3ccccc3c(NCCN3CCOCC3)nn12	29*	-21	.	-36	0	94*	66*
Cc1ccc(-c2cc(-c3nnc(SCC(=O)N4c5ccccc5Sc5ccccc54)n3N)[nH]n2)cc1	.	.	.	-4	.	.	.
O=C(O)c1ccc2c(c1)C(=O)N(CCc1ccccc1)C2=O	85*	5	3	11	-1	174*	132*
COC(=O)[C@]12C[C@H](CC(=O)N3CCCC3)C(=O)N(Cc3ccco3)C1=C[C@H](C1CCCC1)O[C@@H]2C	.	.	.	0	.	.	.
COc1cccc(/C=C2\CC3(OC(=O)c4cccc(F)c4)CCCN2C3)c1 (stereo not given)	.	.	.	4	.	.	.
CCN1CCN(C(=O)COc2ccc3c(c2)C(=O)CC2(CCN(C(C)=O)CC2)O3)CC1	33*	-7	-4	-79	-6	61*	56*
CCCCc1cc(=O)oc2cc(OCC(=O)Nc3ccccn3)ccc12	46*	18	47	8	-5	68*	58*
Cn1c2ccc(F)cc2c2ncn(Cc3ccco3)c(=O)c21	32*	2	-2	-25	10	98*	91*
COC(=O)[C@]12C[C@H](CC(=O)NCCc3ccccc3OC)C(=O)N(CCC3=CCCCC3)C1=C[C@H](C1CCCC1)O[C@@H]2C	.	.	.	19	.	.	.
COc1ccc(CCNC(=O)c2cc(-c3ccccc3)c(N3CCOCC3)s2)c(OC)c1OC	3	7	2	18	-2	.	.
C[C@H]1CN([C@@H](C)CO)C(=O)c2cc(C#CCC3CCCC3)cnc2O[C@@H]1CN(C)C(=O)CC1CC1	-4	3	.	0	1	.	.
CCN(CC)C(=O)CC[C@H]1CC[C@]2(CCCN(C(=O)c3ccco3)C2)O1	.	.	.	-5	.	.	.
Cc1cc(-c2n[nH]c(=S)n2N=Cc2ccc(-c3ccccc3)cc2)n[nH]1	.	.	.	0	.	.	.
COCCn1c(N)c(C(=O)NCc2cccs2)c2nc3ccccc3nc21	101*	-9	6	-40	-11	116*	77*
CCN(CC)C(=O)[C@H]1C[C@H](CC(=O)NCCN2CCOCC2)C(=O)N2CCc3c([nH]c4cc(-c5ccco5)ccc34)[C@]12C	50*	2	.	-45	6	65*	39*
Oc1ccc(Cl)cc1CNc1cnc2ccccc2c1	34*	5	96	-33	30	+	170*
NC(=S)N/N=C/c1ccc2cccc(OCc3ccccc3)c2n1	40*	3	89	-69	17	47*	37*
CC(C)(C)C(=O)Nc1sc2c(c1-c1nc3ccccc3[nH]1)CCCC2	83*	0	-7	-14	19	83*	61*
CCOC(=O)CSc1nc2cc(C)cc(C)c2cc1C#N	1	25	-8	20	3	.	.
CC1(C(=O)NCc2cccs2)Cc2c(-c3ccc4c(c3)OCO4)ccnc2O1 (stereo not given)	61*	.	.	9	-1	53*	32*
O=C(/C=C/c1ccco1)Nc1cccnc1	-1	2	-4	8	21	.	.
C/C=C(/C)C(=O)OC1c2c(ccc3ccc(=O)oc23)OC(C)(C)C1OC(C)=O (stereo not given)	15	2	-5	16	14	.	.
O=c1cc(-c2cccs2)oc2ccc(Cl)cc12	38*	4	28	-19	38*	156*	120*
SMILES	Mtb FBA inh	MazF activator	Mtb bLac sens	CCHFV vOTU inh	GDH-TPI counter-1	Mtb FBA confirm	GDH-TPI counter-2	others
COc1cc(C)ccc1OCc1cc(C(=O)N2CCC(c3ccc(F)cc3)C2)no1 (stereo not given)	4	-5	4	-12	-14	.	.
CCN(CC)c1ccc2c(C)c(CN3CCOCC3)c(=O)oc2c1	88*	-3	2	.	17	-3	-5
COC(=O)c1cccc(Cn2ccc3ccc(-c4ccc5ccn(Cc6cccc(C(=O)OC)c6)c5c4)cc32)c1	.	.	.	18	.	.	.
COc1ccc2cc(C(=O)NCc3ccccc3)c(=O)oc2c1	33*	7	2	-47	16	65*	50*
CCc1cc(=S)n2c([nH]c3ccccc32)c1C#N	9	7	-4	.	-1	.	.
CCOC(=O)N1CCC2(CC1)CC(=O)c1cc(O)ccc1O2	2	2	-7	9	12	.	.
COc1ccccc1/C=N/Nc1nc(C)cc(=O)[nH]1	0	1	.	2	26	.	.
CCn1c(-c2sc(-c3ccccc3)nc2C)n[nH]c1=S	6	-1	-6	2	5	.	.
CCc1nc(N2CCN(C(=O)c3ccco3)CC2)c(C#N)c2c1COC(C)(C)C2	40*	0	5	0	5	57*	39*
S=C(Nc1ccc(-c2nc3ccccc3[nH]2)cc1)Nc1cccnc1	89*	-10	-3	-18	11	64*	60*
O=C(CSc1nnc(-c2cccs2)n1Cc1ccccc1)NCc1ccc2c(c1)OCO2	3	3	-4	4	-6	.	.
CC1(C(=O)Nc2ccccc2)Cc2c(-c3ccc4c(c3)OCO4)ccnc2O1 (stereo not given)	48*	.	.	6	4	24	10	GDH-TPI DR=4.5*
CC1(C)S[C@@H]2[C@H](NC(=O)[C@H](N)c3ccccc3)C(=O)N2[C@H]1C(=O)OC1OC(=O)c2ccccc21 (stereo not given in full)	66*	-15	-7	-66	7	+	160*
CC1=NN(c2nc(-c3ccc(Cl)cc3)cs2)C(=O)C1	5	-9	-2	1	-2	.	.
CCC(Sc1nc2ncccc2[nH]1)C(=O)NCCc1ccccc1 (stereo not given)	3	5	4	-1	-11	.	.
Cc1[nH]c2ccccc2c1-c1nc2ccccc2[nH]1	14	6	-12	6	11	.	.
C=CCOc1ccc2c(OC)c3ccoc3nc2c1OC	87*	-4	-2	-46	1	40*	28*
CC(=O)Nc1ccc(-c2ccnc3c2CC(C)(C(=O)Nc2ccc(Cl)c(C(F)(F)F)c2)O3)cc1 (stereo not given)	3	.	.	8	13	.	.
C[C@@H]1COc2cc(F)ccc2S(=O)(=O)N1C	.	.	.	0	.	.	.
COC(=O)c1ccccc1NC1CC(=O)N(c2c(C)cccc2C)C1=O (stereo not given)	89*	-4	-3	-48	9	+	+
COc1ccccc1[C@H]1C(c2ccc(F)cc2)=NN(c2ccccc2)[C@@H]1CO	44*	-1	.	-20	16	+	+
CN(C)c1ccc(-c2nc3cc(N)ccc3o2)cc1	36*	12	87	-63	49*	70*	55*
